The text below walks through data of PubChem BioAssay (Tox21).

Calls of active or inactive are those of the source. Entries that show only a call come without a potency. The call rests on the fitted dose curve; in most records, active means well fitted curve in the direction sought with a large enough effect in the repeat runs; inconclusive means weak or mixed curves; inactive means flat fitted curve, though single readings scatter. Positions of bridges follow the written chain, without caps; N, C: chain ends. Non-standard residues stand in square brackets, D forms with d. Residues, ends and D or L forms follow the SMILES beside them. *: point of attachment. pGlu = O=C1CC[C@@H](C(=O)O)N1; X2 = CC[C@H](C)CCCCC(=O)*; Thz = O=C(O)[C@@H]1CSCN1; Dab = NCC[C@H](N)C(=O)O
Potency means the concentration at half of the fitted maximal effect.

The nature of this experiment: qHTS assay to test for compound auto fluorescence at 460 nm (blue) in HEK293 cell free culture (AID 720681). The settings on record: cell-free medium, autofluorescence 405/460 nm (blue); series mostly up to 46 µM. The source says: U.S. Tox21 Program National Center for Advancing Translational Sciences [NCATS] NIH Chemical Genomics Center [NCGC] U.S. Environmental Protection Agency [EPA] National Institutes of Environmental Health Sciences [NIEHS] National Toxicology Program [NTP] U.S. Food and Drug Administration [FDA] Tox21 Assay Overview: Compound auto fluorescence often interferes with screening of the compound library against various biological targets and signaling pathways. Some of these compounds may have fluorophoric properties. Such properties may interfere with the assay outputs resulting in false positives and/or negatives. To decrease such complications and ensure the compound activities are relevant in terms of biological response, the Tox21 10K compound library was screened for auto fluorescence. From the fluorophores used as reporter signals in our screening assays, the auto fluorescence equivalencies of compounds against three fluorophores have been evaluated: Triamterene, Fluorescein and Rose Bengal sodium for blue, green and red fluorescence, respectively. The fluorescence intensities were measured using Excitation/Emission wavelengths at 405/460nm, 485/535nm and 540/590nm for blue, green and red labels, respectively. This assay includes the blue fluorescence data.
Tox21 Assay Protocol Summary: 5 uL of culture medium (DMEM containing 10% FBS) per well was dispensed into black wall/clear bottom 1536-well plates using a Multidrop Combi Dispenser (ThermoFisher Scientific, Waltham, MA). After 23 nL compound or DMSO vehicle was transferred into assay plate by a pintool work station (Kalypsys, San Diego, CA), fluorescence intensities in the assay plates were measured by an Envision (PerkinElmer, Shelton, CT) plate reader using three labels for measuring blue, green and red fluorescence at […] 460, 535 and 590nm respectively.
On the technique in general: In qHTS, concentration-response curves come from the screen itself.
`CSc1nc2cc(Oc3cccc(Cl)c3Cl)c(Cl)cc2[nH]1`: the Potency result was “inactive”.
Under `O=C1N=C2SCCN2C(=O)C1Cc1ccc(Cl)cc1` (stereo not given) stands “inactive”.
Next, `O=C1CC[C@@H](C(=O)N2CSC[C@H]2C(=O)O)N1` ([pGlu]-[Thz]-OH): “inactive”; `COc1cc2c(cc1OC)[C@@H](c1ccccc1)CN(C)CC2`: “inactive”.
Under `Cc1ncc(COP(=O)(O)O)c(CN)c1O` stands “inactive”; under `Cn1c(=O)c2c(ncn2CCOC(=O)C(C)(C)Oc2ccc(Cl)cc2)n(C)c1=O`, “inactive”.
Consider `O=[N+]([O-])O[C@@H]1CO[C@H]2[C@@H]1OC[C@@H]2O`, for which the Potency result is “inactive”.
Next, `O=c1[nH]cnc2[nH]cc(CN3CCCCC3)c12`: “inactive”; `CC[C@]1(O)CC2CN(CCc3c([nH]c4ccccc34)[C@@](C(=O)OC)(c3cc4c(cc3OC)N(C)[C@H]3[C@@](O)(C(N)=O)[C@H](O)[C@]5(CC)C=CCN6CC[C@]43[C@@H]65)C2)C1` (stereo not given in full): “inactive”.
Under `O=C(NNCS(=O)(=O)O)c1ccncc1` stands “inactive”; under `CC(=O)Nc1c(I)c(C(=O)O)c(I)c(N(C)C(C)=O)c1I`, “inactive”; under `C[C@]12C=CC(=O)N[C@@H]1CC[C@@H]1[C@@H]2CC[C@]2(C)[C@@H](C(=O)Nc3cc(C(F)(F)F)ccc3C(F)(F)F)CC[C@@H]12`, “inactive”.
Next, `CN1c2c(nc(N)[nH]c2=O)NCC1CNc1ccc(C(=O)NC(CCC(=O)O)C(=O)O)cc1` (stereo not given): “inactive”.
Take `C[C@H](O)[C@H](O)[C@H]1CNc2nc(N)[nH]c(=O)c2N1`: the Potency is 12.6 µM (active).
Under `CCN(CC)c1ccc(C(=C2C=CC(=[N+](CC)CC)C=C2)c2ccccc2)cc1` stands “inactive”; under `CC(NNC(=O)c1ccccc1)c1ccccc1` (stereo not given), “inactive”.
Under `CC[C@H]1OC(=O)[C@H](C)[C@@H](O[C@H]2C[C@@](C)(OC)[C@@H](O)[C@H](C)O2)[C@H](C)[C@@H](O[C@@H]2O[C@H](C)C[C@H](N(C)C)[C@H]2O)[C@](C)(O)C[C@@H](C)[C@@H]2N[C@@H](COCCOC)O[C@@H]([C@H]2C)[C@]1(C)O` stands “inactive”.
Next, `C=C1C(=O)O[C@H]2[C@H]1CC/C(C)=C\CC[C@@]1(C)O[C@@H]21`: “inactive”; `CC1CS(=O)(=O)CCN1/N=C/c1ccc([N+](=O)[O-])o1` (stereo not given): “inactive”; `O=C(CCCN1CCC(C(=O)c2ccc(F)cc2)CC1)c1ccc(F)cc1`: “inactive”.
Regarding `CN(C)CCC=C1c2ccccc2C(C)(C)c2ccccc21`, the Potency entry is “inactive”.
Under `FCOC(C(F)(F)F)C(F)(F)F` stands “inactive”.
Regarding `COc1ccc(-c2noc(CC(=O)O)c2-c2ccc(OC)cc2)cc1`, the Potency result is “inactive”.
`C/C1=C2N=C(/C=C3N=C(/C(C)=C4\[N-][C@@](C)([C@@H]5N=C1[C@](C)(CCC(=O)NCC(C)OP(=O)(O)O[C@H]1[C@@H](O)[C@@H](n6cnc7cc(C)c(C)cc76)O[C@@H]1CO)[C@H]5CC(N)=O)[C@@](C)(CC(N)=O)[C@@H]4CCC(N)=O)[C@@](C)(CC(N)=O)[C@@H]\3CCC(N)=O)C(C)(C)[C@@H]/2CCC(N)=O.CC(=O)O.[Co]` (stereo not given in full): the Potency result was “inactive”.
Regarding `CC1(C)S[C@@H]2[C@H](NC(=O)[C@H](NC(=O)N3CCN(S(C)(=O)=O)C3=O)c3ccccc3)C(=O)N2[C@H]1C(=O)O`, the Potency entry is “inactive”.
Next, `CCOC(=O)Oc1c(OC)cc(C(=O)O[C@@H]2C[C@@H]3CN4CCc5c([nH]c6cc(OC)ccc56)[C@H]4C[C@@H]3[C@H](C(=O)OC)[C@H]2OC)cc1OC`: “inactive”.
For `CCC(=O)O[C@H]1CC[C@H]2[C@@H]3CCc4cc(O)ccc4[C@H]3CC[C@]12C`, the Potency entry was “inactive”.
Under `FC(F)(F)C(F)(F)C(F)(F)C(F)(F)C(F)(F)C(F)(F)F` stands “inactive”; under `CC(=O)Nc1c(I)c(C(=O)N[C@H]2C(O)O[C@H](CO)[C@@H](O)[C@@H]2O)c(I)c(N(C)C(C)=O)c1I` (stereo not given in full), “inactive”; under `C[C@@](Cc1ccc(O)c(O)c1)(NN)C(=O)O`, “inactive”.
`O=P(O)(O)OC(CO)CO`: the Potency entry was “inactive”.
Under `C[C@H]1C[C@H]2[C@@H]3CCC4=CC(=O)C=C[C@]4(C)[C@@]3(F)[C@@H](O)C[C@]2(C)[C@@]1(O)C(=O)CCl` stands “inactive”; under `C=C[C@]1(C)C[C@@H](OC(=O)CSCCN(CC)CC)[C@]2(C)[C@H](C)CC[C@]3(CCC(=O)[C@H]32)[C@@H](C)[C@@H]1O`, “inactive”.
Under `COC(=O)[C@@H](N)CS` stands “inactive”; under `CC[C@H](C)CCCCC(=O)N[C@@H](CCN)C(=O)N[C@H](C(=O)N[C@@H](CCN)C(=O)N[C@H]1CCNC(=O)[C@@H]([C@H](C)O)NC(=O)[C@H](CCN)NC(=O)[C@H](CCN)NC(=O)[C@H](CC(C)C)NC(=O)[C@@H](CC(C)C)NC(=O)[C@H](CCN)NC1=O)[C@@H](C)O` (X2-[Dab]T[Dab][Dab][Dab][dL]L[Dab][Dab][dT]; lactam 4-C), “inactive”; under `CC#CCC(C)[C@H](O)/C=C/[C@@H]1[C@H]2c3cccc(CCCC(=O)O)c3O[C@H]2C[C@H]1O` (stereo not given in full), “inactive”.
On to `CN1CCCC(CN2c3ccccc3Sc3ccccc32)C1` (stereo not given), for which the Potency entry is “inactive”.
With `Cc1cc(C(=O)NNCc2ccccc2)no1`, the Potency entry is “inactive”.
For `O=C(O)c1cc(O)c2c(c1)[O][Bi][O]2`, the Potency result was “inactive”.
Next, `CCCCC/C=C\C/C=C\C/C=C\CCCCC(=O)O`: “inactive”.
